# High-throughput results from PubChem.
# UCHL1 block = human UCHL1 deubiquitinase inhibition; purified UCHL1, Ub-rhodamine cleavage fluorescence; 47,000 compounds, 0.2% hits; inhibition, % at 20 µM
# USP10 inh = blocks human USP10 ubiquitin-rhodamine cleavage | AID 1645856 | purified USP10, Ub-rhodamine fluorescence, 60 min | 47,000 compounds, 1.1% hits | Q14694 | inhibition, % at 20 µM
# USP8 block = human USP8 deubiquitinase inhibition; P40818; purified USP8, Ub-rhodamine cleavage fluorescence, 30 min; inhibition, % at 20 µM; 47,000 compounds, 4.2% hits
# USP7 inh = inhibitors of human USP7 deubiquitinase | inhibition, % at 20 µM | Q93009 | 47,000 compounds, 0.3% hits | purified USP7, Ub-rhodamine cleavage fluorescence
# Numbers stand for hits; n = inactive; x = no result given. Hits are enriched below; roughly 5% of the tested compounds scored in any of these assays. No stated cut-off is given here; in the data, active means inhibition above about 30%; inactive means the rest.
SMILES,UCHL1 block,USP10 inh,USP8 block,USP7 inh
Cc1cccc(-c2noc(Cn3c(=O)[nH]c4cc5c(cc4c3=O)OCO5)n2)c1,n,n,55,n
CCCCCCCC/C=C\CCCCCCCC(=O)O,n,n,n,n
N#Cc1c(-c2cccs2)cc(-c2cccs2)[nH]c1=O,n,n,n,n
O=C(COc1ccc(N2CC(C(=O)NCc3ccc4c(c3)OCO4)CC2=O)cc1)Nc1ccc(Cl)cc1 (centres undefined),n,38,n,n
O=C(COc1ccc(N2CC(C(=O)NCc3ccccc3)CC2=O)cc1)Nc1ccc(F)cc1 (centres undefined),n,n,64,n
Cc1ccc2c(C)c(C(=O)N(Cc3ccc(Cl)cc3)Cc3ccco3)oc2c1C,n,n,49.0,n
O=S(=O)(Cc1ccc(F)cc1)c1c[nH]c2ccccc12,n,n,68,n
O=C(CCc1nc2ccccc2c(=O)[nH]1)Nc1ccc(Cl)cc1,n,n,n,n
Clc1cccc(-c2nc(N3CCC(N4CCCCC4)CC3)nc3c2COc2ccccc2-3)c1,n,n,n,n
O=C(Cc1cc(-c2ccc(Cl)cc2)on1)NCCc1ccccc1,n,n,53,n
CC(NC(=O)c1ccccc1)c1nc2ccccc2n1CC(=O)NC1CCCCC1 (centres undefined),n,n,65,n
COc1ccc(CC(=O)Nc2c(NCc3ccccc3)c3ccccc3oc2=O)cc1,n,n,91,n
CC(C)(C)c1nn(-c2ccccc2)c2[nH]c(=O)c(CNCc3ccco3)cc12,n,n,38.9,n
Cc1cccc(CNC(=O)Cn2cnc3c(c(C)c(C)n3-c3ccccc3)c2=O)c1,n,n,36,n
Cc1ccc(C)c(NC(=O)Cc2nc(-c3ccccn3)n[nH]2)c1,n,n,n,n
O=C(Nc1cc(F)c2nc(N3CCCC3)ccc2c1)c1ccco1,n,n,70.2,n
Cc1ccc(-n2c(=O)c3ccc(C(=O)NCc4ccco4)cc3n(CC(=O)NCCC3=CCCCC3)c2=O)cc1,n,45,43,n
Cc1ccc(-c2nc3c(c(=O)c4ccccc4n3C)c(=O)n2-c2ccc(F)cc2)cc1,n,n,n,x
COc1ccc(CNC(=O)c2c(O)c3cccnc3n(-c3ccccc3)c2=O)cc1,n,n,84,n
NC(=O)c1cccc(NS(=O)(=O)c2ccccc2)c1,n,n,n,n
O=C(Cn1ccc2ccn(Cc3ccccc3)c2c1=O)Nc1cccc(F)c1,n,n,32,n
O=C(NC1CCCCC1)C(c1ccc(F)cc1)N(C(=O)C1COc2ccccc2O1)c1ccc2c(c1)OCO2 (centres undefined),n,n,41.4,n
COCCNc1ncnc2c1sc1nc(-c3ccccc3)c3c(c12)CCC3,n,n,n,n
CN1CCN(CC(O)COCCOc2ccc(C(C)(C)C)cc2)CC1 (centres undefined),n,n,n,x
N#Cc1ccc(OCC(=O)NC(Cc2ccccc2)c2nc3ccccc3[nH]2)cc1 (centres undefined),n,n,35.8,n
SMILES,UCHL1 block,USP10 inh,USP8 block,USP7 inh
COc1ccc(CCNC(=O)c2ccc(Cn3c(=O)c4ccccc4n(Cc4cc(=O)n5ccccc5n4)c3=O)cc2)cc1OC,n,n,n,n
Cn1c(=O)c2c(nc(CN3CCc4ccccc4C3)n2CC(=O)c2ccccc2)n(C)c1=O,n,n,36,n
COc1cc(Cl)c(C)cc1-n1cc(C(=O)c2cc(Cl)ccc2O)cc(C#N)c1=O,n,n,n,n
COc1ccc(CNC(=O)[C@@H]2Cc3c([nH]c4ccccc34)C3c4ccccc4C(=O)N32)cc1 (some centres undefined),n,n,n,n
O=C(NCC(=O)N1CCC2(CC=CCOC2)CC1)c1ccccc1,n,n,n,n
COc1cc(OC)cc(-n2c(=O)c3sccc3n(CC(=O)Nc3ccc(C)cc3)c2=O)c1,n,n,n,n
O=[N+]([O-])c1cccc(-c2csc(-c3ccc4c(c3)OCO4)n2)c1,n,n,31,n
COc1ccc(NCc2nc3ccccc3n2Cc2ccccc2)cc1,n,n,90,n
O=C(c1cccnc1)N1CCCC(c2cc(-c3ccc(F)cc3)n[nH]2)C1 (centres undefined),n,n,n,n
O=C(c1ccccc1)N1CCN(C(=O)c2cc(-c3cccnc3)n[nH]2)CC1,n,n,n,n
Cc1nc2nc(N(Cc3ccc(F)cc3)C(=O)C3CCCCC3)[nH]n2c(=O)c1C,n,n,n,n
O=C(Nc1ccc2c(c1)OCCO2)C1=CCN(Cc2ccccc2F)CC1,n,n,n,n
Cc1ccc(S(=O)(=O)N2CCC3(CC2)OC(=O)Nc2ccccc23)cc1,n,n,35,n
CCc1ccc(OCC(=O)NCC(c2ccco2)N2CCOCC2)cc1 (centres undefined),n,n,n,n
Cc1sc2ccn(C)c(=O)c2c1C(=O)NC1CCCC1,n,n,94,n
COc1ccc2[nH]cc(C(=O)c3ccc(F)cc3)c(=O)c2c1,n,n,n,n
COc1ccc(-c2cc3c(=O)n(CC(=O)Nc4ccccc4C)ccn3n2)cc1,n,n,31,n
Cc1ccc(-c2c3c4n(c(-c5ccc(Cl)cc5)cn4c2C(=O)Nc2ccccc2Cl)CCCC3)cc1,n,n,43,n
N#Cc1cc(-c2ccccc2)nnc1Oc1ccc(F)cc1,n,n,n,n
Cc1cc(C(=O)N2CCCCC2)c2c(=O)n(Cc3ccc4nonc4c3)c(=O)n(C)c2n1,n,n,43,n
CCc1ccccc1NC(=O)CC1C(=O)N(Cc2ccccn2)c2nc3ccccc3n21 (centres undefined),n,n,n,n
Cn1c(SCC(=O)NCc2ccccc2)nnc1-c1cc2ccccc2o1,n,n,30,n
O=C(COc1ccc(N2CC(C(=O)NCc3ccc4c(c3)OCO4)CC2=O)cc1)Nc1ccc(F)cc1 (centres undefined),n,49,53,n
O=C1Cc2ccccc2C(=O)N1c1ccc2c(c1)OCO2,n,n,81.5,n
CN1CCCN(C(=O)c2c3c(NCc4ccccc4)ncnc3n3ccccc23)CC1,n,n,n,n
SMILES,UCHL1 block,USP10 inh,USP8 block,USP7 inh
Cc1cc(Nc2ccc(C)c(F)c2)c2ccccc2n1,n,n,n,n
Cc1cccc(C(=O)Nc2cccc(SC(C(=O)Nc3ccc(Cl)c(C(=O)O)c3)c3ccccc3)c2)c1 (centres undefined),n,69,44,n
Cc1cc(=O)n(CC(=O)Nc2ccc3c(c2)OCCO3)c2c1c(C)nn2-c1ccccc1,n,n,n,n
CC(=O)Nc1ccc(NC(=O)Nc2ccc(F)cc2)cc1,n,n,n,n
COc1ccc(NC(=O)CC(=O)c2ccc([N+](=O)[O-])cc2)cc1S(=O)(=O)Nc1ccc(Br)cc1,n,52.6,72.1,n
O=C(c1[nH]nc2c1COc1ccccc1-2)N1CCN(c2ccccn2)CC1,n,n,50,n
CN1[C@@H](CCC(=O)NCc2ccco2)CNC(=O)[C@@H]2[C@H]1CCN2Cc1nc2ccccc2n1C,n,n,n,n
C/C1=C/C=C/[C@H](C)[C@H](O)[C@@H](C)[C@@H](O)[C@@H](C)[C@H](O)[C@H](C)[C@@H](O)[C@@H](C)/C=C(/C)C(=O)c2c(O)c(C)cc3c2C(=O)C=C(NC1=O)C3=O,n,n,n,n
CC(NC(=O)CSc1nnc2n(-c3ccccc3)c(=O)c3ccccc3n12)c1ccccc1 (centres undefined),n,n,36,n
O=C(Nc1cccc(F)c1)c1ncn2c1CNS(=O)(=O)c1ccccc1-2,n,n,n,n
Cc1cc(N2CCCC2=O)ccc1S(=O)(=O)Nc1c(C)cccc1C,n,n,n,n
O=C(Nc1nc2c(s1)CCC2)C1CCN(S(=O)(=O)c2ccc3c(c2)CCCC3)CC1,n,n,36,n
COc1ccc(-n2c(N(C)C)nc3cc(C(=O)NC4CC4)sc32)cc1,n,n,n,n
CC(=O)Nc1cc(-c2cccc(CO)c2)cn2c(-c3ccc(S(C)(=O)=O)cc3)cnc12,n,n,n,n
Cc1cccc(C(=O)N2CCN(Cc3noc4ccccc34)CC2)c1,n,n,n,n
